Compounds with a hit are over-represented: about 4% of the library has one in this group of screens.
CSC inhib: blocks cancer stem cells; cancer stem cell-like cells viability, luminescence; inhibition, % at 7.5 µM; hit rate 1.1% among 300,000; in the data active means inhibition above about 75%; tested in HMLE shEcad cells
Beta apoptosis: beta cell apoptosis inhibition; INS-1E cytokine-induced death, ATP luminescence, 48 h; percent of positive-control rescue, neutral wells zero; protection from apoptosis, % (test concentration not listed); hit rate 0.8% among 300,000; AID 435005;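 active means Every replicate reaches about 75%, or at least half do and their mean reaches it too, limit read from the data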;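 further: 0% = cytokine-treated negative control wells and 100% = positive control rescue; higher means more ATP so stronger rescue from cytokine killing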
Mdm2-MdmX inh: human Mdm2/MdmX binding inhibition | SaOS-2 split-luciferase Mdm2/MdmX complementation, luminescence | inhibition, % at 8 µM | hit rate 3% among 330,000 | AID 485346 | O15151+Q00987;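 active means inhibition of at least 50% at 8 µM in the primary screen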
Target sequence (O15151 whole entry, looked up): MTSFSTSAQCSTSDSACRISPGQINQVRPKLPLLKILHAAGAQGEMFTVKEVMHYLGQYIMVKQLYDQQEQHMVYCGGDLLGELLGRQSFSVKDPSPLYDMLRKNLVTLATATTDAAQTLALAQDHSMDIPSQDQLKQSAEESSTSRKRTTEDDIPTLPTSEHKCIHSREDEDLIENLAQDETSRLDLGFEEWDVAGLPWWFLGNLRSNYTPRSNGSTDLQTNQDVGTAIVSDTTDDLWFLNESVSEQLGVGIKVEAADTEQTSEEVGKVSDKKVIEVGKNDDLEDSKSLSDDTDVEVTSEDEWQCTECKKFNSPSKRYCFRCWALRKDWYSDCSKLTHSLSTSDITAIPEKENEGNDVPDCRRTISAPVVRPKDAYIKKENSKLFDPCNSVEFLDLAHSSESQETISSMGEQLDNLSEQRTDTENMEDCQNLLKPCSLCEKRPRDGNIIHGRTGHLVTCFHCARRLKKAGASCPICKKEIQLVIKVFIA
Target sequence (Q00987 whole entry, looked up): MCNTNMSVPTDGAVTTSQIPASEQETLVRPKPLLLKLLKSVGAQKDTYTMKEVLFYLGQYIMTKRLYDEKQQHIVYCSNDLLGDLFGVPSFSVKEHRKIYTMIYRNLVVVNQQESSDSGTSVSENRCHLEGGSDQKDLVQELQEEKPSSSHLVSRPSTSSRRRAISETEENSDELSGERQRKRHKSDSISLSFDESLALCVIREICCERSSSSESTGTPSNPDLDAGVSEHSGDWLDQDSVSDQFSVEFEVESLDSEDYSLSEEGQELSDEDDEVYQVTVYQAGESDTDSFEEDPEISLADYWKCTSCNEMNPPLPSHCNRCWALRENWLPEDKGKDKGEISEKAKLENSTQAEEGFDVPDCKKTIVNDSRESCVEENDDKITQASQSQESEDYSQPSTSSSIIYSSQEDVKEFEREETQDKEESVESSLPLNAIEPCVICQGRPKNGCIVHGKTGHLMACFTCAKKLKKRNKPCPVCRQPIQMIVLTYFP
PAX8 reporter: inhibitors of PAX8 transcriptional activity in RMG-I cells | inhibition, % at 12.6 µM | RMG-I TPO-luciferase reporter, SteadyGlo, 24 h | AID 652154 | hit rate 1.2% among 360,000;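 active means mean replicate inhibition at least 60% with every replicate also reaching 60%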;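 further: luciferase light reporting Pax8 driven TPO promoter activity; plate controls were median of neutral control wells for no effect and mitoxantrone controls for full effect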
Gli-Sufu antag: antagonists of Gli-Sufu signaling; AID 588413; hit rate 0.74% among 340,000; inhibition, % at 5 µM; Sufu-KO-LIGHT fibroblasts, Gli luciferase reporter luminescence;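 active means inhibition above about 55%, limit read from the data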;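 further: 0% = DMSO-treated cells and 100% = wells with medium but no cells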
Shn3 inh set2: inhibitors of Schnurri-3 3'UTR reporter in osteoblasts; Clone20 osteoblast Shn3 3'UTR firefly luciferase, 24 h; hit rate 0.52% among 360,000; inhibition, % at 12.5 µM;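 active means mean inhibition of at least 75% with every replicate also reaching 75%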;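 further: 0% = median of neutral control wells and 100% = pilot-screen positive control compound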
Mdm2-MdmX conf: confirmation of human Mdm2/MdmX interaction inhibitors. shares compounds with Mdm2-MdmX inh. Mdm2-MdmX binding, luminescent assay. inhibition, % at 8 µM. hit rate 55% among 10,000. AID 489028; in the data active means inhibition above about 40%
FLuc counter: full-length luciferase inhibition in Mdm2/MdmX counter-screen | hit rate 77% among 6,200 | inhibition, % at 8 µM | SaOS-2 full-length luciferase counterscreen, luminescence | shares compounds with Mdm2-MdmX inh | AID 504607;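 active means mean inhibition at 8 µM reaching about 37%, which flags the compound as non-specific, limit read from the data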;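 further: p53-null SaOS-2 cells with luciferase driven by a doxycycline-inducible promoter; compound on cells about two nights before reading with doxycycline added after day one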
* = called active by the depositor; x = not tested or not shown; ! = a repeat was not active.

SMILES	CSC inhib	Beta apoptosis	Mdm2-MdmX inh	PAX8 reporter	Gli-Sufu antag	Shn3 inh set2	Mdm2-MdmX conf	FLuc counter
CC(C)NC(=O)N1CC(=O)N2[C@H](CO)[C@H](c3ccc(C#CCN(C)C)cc3)[C@@H]2C1	x	x	x	3	x	x	x	x
Cn1c(SCn2nnc3ccccc3c2=O)nc2ccccc2c1=O	3	3	21	x	x	x	x	x
CC1(c2ccccc2)ON(c2ccccc2C(F)(F)F)C1=O (stereo not given)	17	-7	46	x	x	x	x	x
CN1CCN(Cc2cc(COCc3ccccc3)c3cccnc3c2O)CC1	1	-2	60*	53	44	74	75*	30
COc1ccc2[nH]c3c(c2c1)CC(C)NC3=O (stereo not given)	-20	-21	78*	-16	-11	13	74*	34
Cn1c(=O)[nH]c(=O)c2c1nc(Br)n2CCCSc1nc2ccccc2o1	x	2	65*	x	0	7	56*	98*
O=C(c1cccnc1)N1CCCCN2[C@H](C1)[C@H](c1ccc(C#Cc3ccccc3)cc1)[C@@H]2CO	x	x	x	51	x	x	x	x
CCc1ccc(/C=C/c2c([N+](=O)[O-])c(=O)n(C)c(=O)n2C)cc1	17	2	64*	26	-4	-5	44*	40*
CN(C)C(=O)[C@H]1[C@H](CO)[C@H]2Cn3c(ccc(C4=CCCC4)c3=O)[C@@H]1N2Cc1ccccn1	x	x	x	-12	x	x	x	x
O=C(CCS(=O)(=O)c1ccccc1)Nc1nc2ccc(F)cc2s1	39	-5	67*	107*	-7	23	65*	72*
CO[C@@H]1CN(C)C(=O)c2ccc(NC(C)=O)cc2OC[C@@H](C)N(Cc2cc(-c3ccccc3)on2)C[C@H]1C	x	x	x	3	x	x	x	x
CO[C@H](C(=O)N(C)C[C@H]1OCc2ccccc2-c2c(n(C)c3ccccc23)C(=O)N([C@@H](C)CO)C[C@@H]1C)c1ccccc1	x	x	x	-25	x	x	x	x
O=C1N/C(=C\c2ccc(N3CCOCC3)c(F)c2)C(=O)N1Cc1ccccc1	52	28	73*	x	-2	55	40*	74*
COc1ccc(CC(=O)Nc2cccc3c2CCCC3)cc1	-6	-1	14	17	-9	5	x	x
COc1ccc(NC(=O)CSc2nc3ccccc3nc2N2CCCCC2)cc1	-1	1	37	12	19	5	x	x
CCOc1ccc(C(C)=O)cc1COC(=O)CNC(=O)C12CC3CC(CC(C3)C1)C2	7	-4	57*	24	-1	7	2	x
C/C(=N\Nc1nc2ccccc2[nH]1)c1ccc([N+](=O)[O-])cc1	8	26	55*	-12	-4	9	2	x
COC(=O)c1cc2sccc2n1Cc1nc(-c2cccc(Cl)c2)oc1C	-4	23	9	6	3	54	x	x
O=C(NC(=S)Nc1ccc(N2CCN(C(=O)c3ccccc3)CC2)cc1)c1cccs1	x	x	51*	18	16	80	29	x
O=C(CCN1CCCCC1)NCC[C@H]1CC[C@H](NC(=O)Nc2ccc(F)cc2)[C@@H](CO)O1	x	x	x	-6	x	x	x	x
O=[N+]([O-])c1ccc(S(=O)(=O)c2cccc(C(F)(F)F)c2)nc1	6	57	95*	x	-1	x	100*	0
C[C@@H]1CN([C@H](C)CO)C(=O)c2cc(NS(=O)(=O)c3cccs3)ccc2O[C@@H](C)CCCCO[C@H]1CN(C)Cc1ccc(C(=O)O)cc1	x	x	x	-36	x	x	x	x
Cc1nnc(SCC(=O)N2CCCC2)n1-c1ccc(F)cc1	-4	-2	10	10	0	-7	x	x
OC(CNCCC(c1ccccc1)c1ccccc1)COc1ccccc1 (stereo not given)	10	6	70*	18	8	10	26	x
Cc1cc(C)c2cc(C#N)c(SCC(=O)Nc3ccc4c(c3)OCO4)nc2c1	5	6	80*	20	4	16	5	x
COc1ccc(/C=C/c2nc(N)nc(-c3ccccc3O)n2)cc1OC	42	17	61*	-7	10	-19	44*	84*

Screening data as filed in PubChem.
